Laboratory results from the supplement of paper PMC11732987, “Enantioselective OTUD7B fragment discovery through chemoproteomics screening and high-throughput optimisation” (Communications Chemistry, 2025).

Key:
Assay in all cases: log2 ratio of Biotin-Ahx-Ub-VS probe labelling (fragment/DMSO); higher = less target engagement (more negative = stronger competition), active = hit call of the paper (q ≤ 0.05, log2 ratio ≤ -1)
Settings in all cases: compound concentration: 200 uM; treatment time: 3 h
[1] = target: T1, USP19 (UniProt O94966)
T1 sequence (whole entry): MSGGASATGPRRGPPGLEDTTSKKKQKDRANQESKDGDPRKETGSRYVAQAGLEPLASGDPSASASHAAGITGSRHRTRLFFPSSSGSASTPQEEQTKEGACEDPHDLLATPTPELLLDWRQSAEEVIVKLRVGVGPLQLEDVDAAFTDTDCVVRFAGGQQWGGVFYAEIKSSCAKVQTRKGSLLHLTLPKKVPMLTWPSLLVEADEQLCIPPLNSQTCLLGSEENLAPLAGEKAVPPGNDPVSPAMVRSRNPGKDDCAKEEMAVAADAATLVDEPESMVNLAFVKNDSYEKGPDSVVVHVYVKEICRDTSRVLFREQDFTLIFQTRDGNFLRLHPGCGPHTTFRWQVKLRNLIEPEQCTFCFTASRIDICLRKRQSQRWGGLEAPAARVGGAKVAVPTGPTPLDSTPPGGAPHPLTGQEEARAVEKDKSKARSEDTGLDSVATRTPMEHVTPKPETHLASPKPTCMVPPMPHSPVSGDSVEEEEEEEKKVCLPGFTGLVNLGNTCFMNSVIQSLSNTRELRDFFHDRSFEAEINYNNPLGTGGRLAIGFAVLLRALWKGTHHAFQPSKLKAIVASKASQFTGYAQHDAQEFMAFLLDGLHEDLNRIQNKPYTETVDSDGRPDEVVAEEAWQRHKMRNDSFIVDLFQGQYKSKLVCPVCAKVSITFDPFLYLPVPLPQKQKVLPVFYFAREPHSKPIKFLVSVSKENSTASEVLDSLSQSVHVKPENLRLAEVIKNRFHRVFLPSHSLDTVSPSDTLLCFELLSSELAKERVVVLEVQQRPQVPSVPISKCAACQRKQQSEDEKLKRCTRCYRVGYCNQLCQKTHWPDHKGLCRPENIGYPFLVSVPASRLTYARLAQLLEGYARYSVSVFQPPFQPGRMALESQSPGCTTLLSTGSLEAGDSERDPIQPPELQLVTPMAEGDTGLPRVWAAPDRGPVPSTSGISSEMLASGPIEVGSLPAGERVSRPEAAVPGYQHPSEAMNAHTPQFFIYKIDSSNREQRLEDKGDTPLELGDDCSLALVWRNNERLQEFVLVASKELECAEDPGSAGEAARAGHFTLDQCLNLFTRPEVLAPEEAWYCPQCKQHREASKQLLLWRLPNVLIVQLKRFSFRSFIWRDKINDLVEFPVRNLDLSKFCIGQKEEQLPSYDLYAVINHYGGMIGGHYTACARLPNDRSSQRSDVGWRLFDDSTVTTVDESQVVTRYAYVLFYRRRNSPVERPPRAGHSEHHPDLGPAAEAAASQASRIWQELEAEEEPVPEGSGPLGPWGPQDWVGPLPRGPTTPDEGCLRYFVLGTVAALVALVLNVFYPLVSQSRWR
In short: (§1)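 Average log2 ratios of fragment over vehicle were obtained by unpaired t-test from global-median-normalised Spectronaut label-free quantities. Proteins with ≥2 unique peptides were included. HEK293T lysate (495 µg per sample) was treated in triplicate with fragment at 200 µM or vehicle for 3 h, then with Biotin-Ahx-Ub-VS at 0.5 µM final for 1 h, and labelled DUBs were NeutrAvidin-enriched and run by diaPASEF LC-MS/MS.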

[2] = target: T2, USP22 (UniProt Q9UPT9)
T2 sequence (whole entry): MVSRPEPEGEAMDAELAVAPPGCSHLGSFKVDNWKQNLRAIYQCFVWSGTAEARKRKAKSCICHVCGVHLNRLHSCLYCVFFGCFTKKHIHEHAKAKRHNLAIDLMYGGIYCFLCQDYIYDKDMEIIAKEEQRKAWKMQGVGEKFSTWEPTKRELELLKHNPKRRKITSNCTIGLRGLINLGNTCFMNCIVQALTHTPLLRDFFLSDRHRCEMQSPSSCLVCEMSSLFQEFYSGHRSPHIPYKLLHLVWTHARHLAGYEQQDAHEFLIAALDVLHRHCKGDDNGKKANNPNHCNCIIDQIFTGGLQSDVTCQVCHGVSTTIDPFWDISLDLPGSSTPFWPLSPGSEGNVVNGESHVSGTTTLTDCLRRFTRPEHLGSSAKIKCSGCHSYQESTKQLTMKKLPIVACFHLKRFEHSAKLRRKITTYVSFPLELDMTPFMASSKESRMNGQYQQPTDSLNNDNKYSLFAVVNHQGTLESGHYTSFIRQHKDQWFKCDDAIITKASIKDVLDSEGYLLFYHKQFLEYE
In short: as §1

[3] = target: USP24 (UniProt Q9UPU5)
In short: as §1

[4] = target: T3, USP25 (UniProt Q9UHP3)
T3 sequence (whole entry): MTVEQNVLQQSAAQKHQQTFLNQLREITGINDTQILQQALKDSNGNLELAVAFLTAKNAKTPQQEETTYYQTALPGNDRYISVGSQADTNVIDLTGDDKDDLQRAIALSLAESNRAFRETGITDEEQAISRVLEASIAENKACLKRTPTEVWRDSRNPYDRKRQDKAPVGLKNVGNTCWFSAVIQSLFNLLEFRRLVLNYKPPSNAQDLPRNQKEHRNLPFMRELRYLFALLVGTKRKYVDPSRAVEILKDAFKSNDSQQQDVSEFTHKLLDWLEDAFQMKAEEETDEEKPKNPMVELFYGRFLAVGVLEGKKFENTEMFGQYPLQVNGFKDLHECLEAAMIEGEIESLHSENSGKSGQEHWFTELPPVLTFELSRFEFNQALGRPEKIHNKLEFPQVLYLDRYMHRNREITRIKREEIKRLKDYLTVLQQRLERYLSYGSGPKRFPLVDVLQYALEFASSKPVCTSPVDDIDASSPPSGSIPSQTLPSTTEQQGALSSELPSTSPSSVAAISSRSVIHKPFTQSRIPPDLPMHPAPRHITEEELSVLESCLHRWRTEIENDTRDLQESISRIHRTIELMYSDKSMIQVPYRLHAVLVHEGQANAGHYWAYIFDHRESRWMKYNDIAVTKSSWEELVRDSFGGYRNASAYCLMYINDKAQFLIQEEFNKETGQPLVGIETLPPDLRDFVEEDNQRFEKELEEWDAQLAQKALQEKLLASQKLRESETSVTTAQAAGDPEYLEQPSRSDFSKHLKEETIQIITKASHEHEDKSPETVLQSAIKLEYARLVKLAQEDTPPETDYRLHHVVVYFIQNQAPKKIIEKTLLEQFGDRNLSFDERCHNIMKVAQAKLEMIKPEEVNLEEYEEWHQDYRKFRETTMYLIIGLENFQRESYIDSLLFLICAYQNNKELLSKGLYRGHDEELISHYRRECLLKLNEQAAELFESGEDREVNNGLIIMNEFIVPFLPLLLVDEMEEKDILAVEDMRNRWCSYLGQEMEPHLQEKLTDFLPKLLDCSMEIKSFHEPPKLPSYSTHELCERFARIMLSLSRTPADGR
In short: as §1

[5] = target: T4, USP28 (UniProt Q96RU2)
T4 sequence (whole entry): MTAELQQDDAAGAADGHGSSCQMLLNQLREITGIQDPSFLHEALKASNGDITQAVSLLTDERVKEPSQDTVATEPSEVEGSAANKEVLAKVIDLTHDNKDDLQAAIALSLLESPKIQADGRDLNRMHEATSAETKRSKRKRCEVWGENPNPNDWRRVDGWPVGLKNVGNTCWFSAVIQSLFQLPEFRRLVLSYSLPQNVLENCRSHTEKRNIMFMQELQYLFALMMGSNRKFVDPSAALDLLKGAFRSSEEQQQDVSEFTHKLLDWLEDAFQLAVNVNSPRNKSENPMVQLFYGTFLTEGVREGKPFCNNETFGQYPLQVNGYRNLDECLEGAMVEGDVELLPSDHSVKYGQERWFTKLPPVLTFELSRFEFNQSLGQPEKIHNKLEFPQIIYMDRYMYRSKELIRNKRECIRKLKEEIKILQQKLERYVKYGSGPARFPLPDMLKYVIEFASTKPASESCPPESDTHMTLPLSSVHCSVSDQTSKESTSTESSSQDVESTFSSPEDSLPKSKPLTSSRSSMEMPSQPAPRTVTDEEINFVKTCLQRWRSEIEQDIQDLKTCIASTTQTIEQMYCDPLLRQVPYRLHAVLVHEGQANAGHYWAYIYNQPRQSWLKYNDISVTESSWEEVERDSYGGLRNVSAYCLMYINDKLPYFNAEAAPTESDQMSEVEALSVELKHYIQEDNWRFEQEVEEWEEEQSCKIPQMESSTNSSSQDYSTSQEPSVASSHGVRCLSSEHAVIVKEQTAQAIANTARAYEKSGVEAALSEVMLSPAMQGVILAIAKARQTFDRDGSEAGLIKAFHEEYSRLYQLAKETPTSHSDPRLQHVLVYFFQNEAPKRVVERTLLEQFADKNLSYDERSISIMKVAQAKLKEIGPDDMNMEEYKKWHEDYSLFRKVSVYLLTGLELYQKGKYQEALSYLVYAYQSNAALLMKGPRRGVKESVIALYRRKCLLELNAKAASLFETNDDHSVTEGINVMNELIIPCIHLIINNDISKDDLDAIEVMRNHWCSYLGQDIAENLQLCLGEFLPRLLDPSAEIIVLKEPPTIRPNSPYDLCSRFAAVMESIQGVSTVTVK
In short: as §1

Measured: log2 ratio of Biotin-Ahx-Ub-VS probe labelling

Sequence of USP24 (Q9UPU5 whole entry): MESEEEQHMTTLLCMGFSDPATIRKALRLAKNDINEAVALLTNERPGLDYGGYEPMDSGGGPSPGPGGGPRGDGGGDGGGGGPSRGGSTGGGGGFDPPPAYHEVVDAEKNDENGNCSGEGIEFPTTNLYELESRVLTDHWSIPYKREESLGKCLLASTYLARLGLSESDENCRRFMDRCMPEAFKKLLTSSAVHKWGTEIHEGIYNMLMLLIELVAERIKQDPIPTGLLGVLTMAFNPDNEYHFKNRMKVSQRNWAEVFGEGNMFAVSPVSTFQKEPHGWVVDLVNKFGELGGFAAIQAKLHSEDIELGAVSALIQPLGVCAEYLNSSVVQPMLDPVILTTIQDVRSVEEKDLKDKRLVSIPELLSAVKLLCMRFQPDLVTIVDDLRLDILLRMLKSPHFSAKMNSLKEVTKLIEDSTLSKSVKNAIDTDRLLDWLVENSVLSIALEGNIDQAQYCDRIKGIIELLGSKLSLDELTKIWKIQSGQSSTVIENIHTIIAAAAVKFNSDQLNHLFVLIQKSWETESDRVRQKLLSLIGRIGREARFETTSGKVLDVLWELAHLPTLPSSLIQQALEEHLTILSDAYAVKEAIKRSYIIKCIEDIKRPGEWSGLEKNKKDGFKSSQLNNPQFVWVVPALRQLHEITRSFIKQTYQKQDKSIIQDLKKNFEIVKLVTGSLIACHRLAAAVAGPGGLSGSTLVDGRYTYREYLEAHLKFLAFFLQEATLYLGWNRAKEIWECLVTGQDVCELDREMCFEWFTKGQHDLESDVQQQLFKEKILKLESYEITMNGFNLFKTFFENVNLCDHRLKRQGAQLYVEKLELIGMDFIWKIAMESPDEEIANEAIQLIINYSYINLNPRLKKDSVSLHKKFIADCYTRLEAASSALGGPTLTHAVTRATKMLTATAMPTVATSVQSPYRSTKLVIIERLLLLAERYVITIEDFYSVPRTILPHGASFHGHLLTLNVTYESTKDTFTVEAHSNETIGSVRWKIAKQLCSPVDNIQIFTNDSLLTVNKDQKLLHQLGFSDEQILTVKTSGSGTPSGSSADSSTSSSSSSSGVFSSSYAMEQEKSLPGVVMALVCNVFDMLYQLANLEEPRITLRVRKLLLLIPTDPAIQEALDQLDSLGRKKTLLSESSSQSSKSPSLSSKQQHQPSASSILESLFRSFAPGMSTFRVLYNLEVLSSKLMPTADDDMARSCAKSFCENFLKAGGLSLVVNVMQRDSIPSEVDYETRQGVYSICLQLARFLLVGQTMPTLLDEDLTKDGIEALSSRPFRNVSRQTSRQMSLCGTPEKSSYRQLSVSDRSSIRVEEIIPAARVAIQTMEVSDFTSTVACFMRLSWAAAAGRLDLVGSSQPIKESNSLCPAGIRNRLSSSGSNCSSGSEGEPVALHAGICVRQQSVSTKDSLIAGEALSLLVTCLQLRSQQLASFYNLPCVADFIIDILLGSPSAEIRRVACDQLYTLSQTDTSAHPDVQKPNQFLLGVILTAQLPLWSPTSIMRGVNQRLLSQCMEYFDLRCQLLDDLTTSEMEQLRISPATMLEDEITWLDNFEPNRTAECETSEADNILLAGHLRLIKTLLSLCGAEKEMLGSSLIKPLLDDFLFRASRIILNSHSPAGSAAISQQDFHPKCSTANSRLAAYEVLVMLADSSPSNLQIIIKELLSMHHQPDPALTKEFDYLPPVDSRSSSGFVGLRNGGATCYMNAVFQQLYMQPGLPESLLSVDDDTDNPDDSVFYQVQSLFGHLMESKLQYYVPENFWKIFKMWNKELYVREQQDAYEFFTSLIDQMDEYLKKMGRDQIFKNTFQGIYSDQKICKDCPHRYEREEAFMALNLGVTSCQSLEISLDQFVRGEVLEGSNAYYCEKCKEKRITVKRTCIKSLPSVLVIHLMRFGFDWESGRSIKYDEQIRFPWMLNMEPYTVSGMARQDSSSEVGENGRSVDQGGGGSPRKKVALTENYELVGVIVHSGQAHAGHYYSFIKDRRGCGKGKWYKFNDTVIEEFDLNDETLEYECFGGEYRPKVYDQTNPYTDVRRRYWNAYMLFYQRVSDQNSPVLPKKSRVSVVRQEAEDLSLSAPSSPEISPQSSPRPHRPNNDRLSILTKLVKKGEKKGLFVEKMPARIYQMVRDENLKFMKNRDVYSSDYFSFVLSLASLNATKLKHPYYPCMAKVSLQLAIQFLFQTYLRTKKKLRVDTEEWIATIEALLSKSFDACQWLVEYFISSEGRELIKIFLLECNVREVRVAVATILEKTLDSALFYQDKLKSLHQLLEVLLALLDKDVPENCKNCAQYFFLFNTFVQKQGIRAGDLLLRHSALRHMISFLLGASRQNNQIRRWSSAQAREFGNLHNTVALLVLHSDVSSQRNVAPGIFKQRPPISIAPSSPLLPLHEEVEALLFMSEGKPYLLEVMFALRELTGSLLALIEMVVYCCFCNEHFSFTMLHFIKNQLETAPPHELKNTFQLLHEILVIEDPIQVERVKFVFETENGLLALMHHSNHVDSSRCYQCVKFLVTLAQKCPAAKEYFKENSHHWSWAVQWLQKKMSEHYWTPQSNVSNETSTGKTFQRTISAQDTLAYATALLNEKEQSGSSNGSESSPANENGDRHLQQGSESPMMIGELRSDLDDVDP

COCC[C@@H](NC(=O)CCl)c1ccccc1
inactive: [1] -0.0952 | [2] 0.104 | [3] -0.153 | [4] -0.293 | [5] -0.388
